# Assay outcomes deposited in PubChem by National Center for Advancing Translational Sciences (NCATS).
# DT40 TDP1 CPT: qHTS for Inhibitors of human tyrosyl-DNA phosphodiesterase 1 (TDP1): qHTS in cells in presence of CPT; hit rate 12% among 420,000; AID 686979, 2013; chicken DT40 Tdp1-/-;hTDP1 cells + 20 nM CPT, ATP luminescence, 48 h; Potency, µM (doses to about 46.2 µM), inactives show at the highest dose activity change, negative = growth inhibition, most hits filed as inhibitors; also: % is scaled to controls: 0 for no effect and ±100 for the full control effect; nearly all actives have a fitted effect of over 55% in size
#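 Chicken DT40 Tdp1-/- cells stably complemented with human TDP1 were seeded at 400 cells/well in medium containing 20 nM camptothecin, exposed to pin-transferred compounds, and grown at 37 °C for at least 48 hr. Viability was read as ATP luminescence.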
# HepG2 viability: qHTS for Inhibitors of TGF-b: Cytotox Counterscreen. HepG2 CAGA-GFP viability, ATP luminescence, 18 h. Potency, µM (titrated, usually from 46.1 µM), for the others: at the highest dose activity change, negative = cytotoxicity, hits mostly cytotoxic. hit rate 0.76% among 410,000. AID 588856, 2011
#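 CellTiter-Glo luminescence gave cytotoxicity after 18 hours at 37 degrees C. The cells were HepG2 CAGA-GFP in 1% FBS DMEM, stimulated with 500 pg/mL TGF-beta after compound addition. %Activity was normalised to no-cell wells (complete cell-killing) and DMSO (no toxicity), and curves were fitted and classified.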
# ATXN viability: Viability Counterscreen for Primary qHTS for Inhibitors of ATXN expression; hit rate 0.49% among 400,000; S2 cells (HEK-293 line with an ATXN2-luciferase reporter) viability, CellTiter-Fluor protease fluorescence, 24 h; AID 651635, 2014; Potency, µM (series often up to 56.7 µM), usual class: cytotoxic; also: nearly all actives have a fitted effect of over 40% in size
# TGFb inhibitor: qHTS for Inhibitors of TGF-b; HepG2 CAGA-GFP TGF-b/SMAD3 reporter, GFP fluorescence, 18 h; TGF-beta stimulated, 500 pg/mL final; Potency, µM (top dose mostly 46.1 µM), without a hit: at the highest dose activity, negative = inhibition, actives largely listed as inhibitors; hit rate 1.2% among 410,000; also: % is scaled to controls: 0 for no effect and ±100 for the full control effect; nearly all actives have a fitted effect of over 65% in size
#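 Read-out: total well GFP (ex488/em500-530) summed from mean per-cell fluorescence. Cells: HEPG2 CAGA-GFP, 1% FBS DMEM, 18 h at 37 degrees C with 500 pg/mL final TGF-beta. Unstimulated wells served as the full-inhibition control; stimulated DMSO wells = 0%.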
# DT40 TDP1 no CPT: qHTS for Inhibitors of human tyrosyl-DNA phosphodiesterase 1 (TDP1): qHTS in cells in absence of CPT. DT40 Tdp1-/- hTDP1 cells, no CPT, ATP luminescence, 48 h. Potency, µM (doses to about 46.2 µM), without a hit: at the top dose activity change, negative = growth inhibition, actives largely listed as inhibitors. hit rate 15% among 420,000. AID 686978, 2013; also: % is scaled to controls: 0 for no effect and ±100 for the full control effect; nearly all actives have a fitted effect of over 55% in size
#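 Stably hTDP1-transfected Tdp1-null chicken DT40 cells were treated with library compounds minus camptothecin and grown for at least 48 hr at 37 °C, after which cellular ATP was quantified by luminescence.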
# ATXN2 expr inh: Primary qHTS for Inhibitors of ATXN expression | HEK-293 ATXN2-luciferase reporter, luminescence, 24 h | Potency, µM (highest dose often 57 µM), without a hit: top-dose activity change, negative = inhibition, most hits filed as inhibitors | AID 1745845, 2022 | hit rate 0.72% among 360,000; also: % is scaled to controls: 0 for no effect and ±100 for the full control effect; nearly all actives have a fitted effect of over 55% in size
#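 ATXN2-luciferase reporter cells (luciferase flanked by upstream and downstream ATXN2 gene portions) were treated 24 h at 37 °C with compounds at up to 57 uM. SteadyGlo luminescence gave expression; GF-AFC fluorescence gave viability.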
# Starred values were filed as active, the others as inactive; i = inactive; ? = inconclusive; / = no result given; [ ] = dose if it differs, or a comment. The list is not random: actives were taken first. Their share in the collection is about 17%. Calls follow the shape of the dose curve; as a rule, active = well fitted curve in the direction sought with a large enough effect; inconclusive = small, poorly fitted or top-dose-only effect, or another doubt; inactive = no such curve, though single readings can be large; an effect the other way counts as inactive or inconclusive. Potency is read from the fitted curve at half-maximal effect.
SMILES,DT40 TDP1 CPT,HepG2 viability,ATXN viability,TGFb inhibitor,DT40 TDP1 no CPT,ATXN2 expr inh
CCC(c1nnnn1Cc1ccccc1)N1CCN(C(=O)c2ccco2)CC1 (stereo not given),-13.5%,-1.1%,i,-25.3%,-27.3%,1.9%
COc1ccc(OC)c(N(CC(=O)NCCSCc2ccco2)S(=O)(=O)c2ccccc2)c1,?,-1.9%,i,15.7%,14.6µM*,3.4%
C/C(=N\NC(=O)C(c1ccccc1)c1ccccc1)c1ccccn1,4.61µM*,-12.7%,6.31µM*,?,4.61µM*,3.55µM*
CN(Cc1ccnc2ccccc12)C(=O)C1CCC(=O)N(Cc2ccccc2F)C1 (stereo not given),10.6%,4.5%,i,1.7%,-9.5%,8.2%
COc1cc(/C=C/C(=O)OCC(=O)c2ccc(OC(F)F)cc2)ccc1O,?,-29.6%,i,-19.5%,14.6µM*,-7.2%
COc1cccc(CSc2nc3n(n2)C(c2cccs2)C(C(=O)Nc2ccccc2C)=C(C)N3)c1 (stereo not given),20.6µM*,-7.4%,i,-15.1%,13µM*,0.8%
CC1(C)S[C@@H]2[C@H](NC(=O)[C@H](N)c3ccccc3)C(=O)N2[C@H]1C(=O)OC1OC(=O)c2ccccc21 (stereo not given in full),11.6µM*,-24.1%,i,-7.7%,8.2µM*,-3.9%
CC(C)CCN1C(Nc2ccccc2)=NC[C@@H]1C,-22.2%,-1.9%,i,?,?,-2.3%
Cc1ccc(CSc2nc3ccccc3c(=O)n2CCCC(=O)NCc2ccco2)cc1,?,-3.0%,i,27.9%,11.6µM*,?
C[C@]12CC[C@@H]3c4ccc(O)cc4CC[C@H]3[C@H]1CC[C@H]2O,/,/,/,/,/,-17.1%
Cc1cc(S(=O)(=O)Nc2cc3c(cc2C)n(C)c(=O)c(=O)n3C)ccc1F,-29.5%,-2.8%,i,-8.9%,-29.4%,10.2%
COc1ccccc1-n1cc(-c2ccccc2)[nH]c1=S,-26.0%,-20.9%,?,-2.9%,?,/
Cc1c(Cl)c([N+](=O)[O-])nn1CCCC(=O)Nc1cc(Oc2ccccc2)cc([N+](=O)[O-])c1,20.6µM*,-4.1%,i,9.2%,?,2.0%
O=C(Nc1ccccc1C(F)(F)F)c1cc2ncc(CCCl)cn2n1,1.7%,-9.9%,i,-6.2%,3.4%,0.0%
N#Cc1ccc(-c2nc3ccc(Br)cn3c2Cc2cccc(Cl)c2)cc1,?,-34.8%,i,-26.8%,20.6µM*,10.8%
CC1=C(C(=O)N(C(C)C)C(C)C)CC(CC(=O)NCc2cccc3ccccc23)C(=O)N1Cc1ccc(F)cc1 (stereo not given),?,2.0%,?,?,?,?
CCCCn1c(N)c(N(C(=O)CSc2nncn2-c2ccccc2)C2CCCC2)c(=O)[nH]c1=O,-11.2%,-21.7%,i,1.1%,3.9%,19.0%
COc1cc(C(=O)Nc2ccc(C)cc2)c2ccccc2n1,0.82µM*,-2.8%,?,-29.8%,0.731µM*,-0.3%
O=C(N1CCN(c2ccccc2F)CC1)C1(c2cccs2)CCOCC1,?,2.6%,i,5.3%,18.4µM*,-17.1%
Cc1cccc(C)c1NC(=O)CSc1nnc(CCCCCNC(=O)OC(C)(C)C)o1,14.6µM*,-9.6%,i,0.0%,13µM*,-1.9%
Cc1ccc(S(=O)(=O)N2CCC[C@H]2C(=O)Nc2ccccc2Cl)cc1,4.0%,3.1%,i,15.8%,16.4µM*,-16.0%
CC(C)c1nn2c(=O)cc(COC(=O)c3ccco3)nc2s1,-16.4%,-0.7%,i,-7.5%,19.7%,13.8%
Cc1cccc(C)c1NC(=O)COC(=O)C1CC1,2.9%,16.9%,?,-17.0%,3.2%,-10.3%
